Laboratory results reported in the supplement of paper PMC13380429.

How the values were obtained:
[1] = test system: Vero E6 infected with SARS-CoV-2; assay: morphology score (similarity to uninfected cells); higher = more like uninfected cells; conditions: 24 h
[2] = test system: Vero E6 infected with SARS-CoV-2; assay: SARS-CoV-2 infection rate relative to infected DMSO; higher = more infection, active = 60 or less; conditions: 24 h

| Structure (SMILES) | morphology score [1] | SARS-CoV-2 infection rate [2] |
| --- | --- | --- |
| Cc1nc2c([nH]1)-c1ccccc1N(C(=O)c1ccc(NC(=O)c3ccccc3-c3ccccc3)cc1)CC2 [conivaptan] (10 µM) | 0.193 | 107% (inactive) |
| Cc1sc(C)c(C(=O)NC2(c3ccc(C(=O)O)cc3)CC2)c1Cc1ccc(C(F)(F)F)cc1 (10 µM) | 0.187 | 108% (inactive) |
| CO[C@H]1CC=C2CCN3CCC4=C(CC(=O)OC4)[C@]23C1 (10 µM) | 0.059 | 106% (inactive) |
| Nc1c2c(nc3c1CCC3)CCCC2 [ipidacrine] (10 µM) | 0.22 | 83.5% (inactive) |
| NC1CCN(c2c(F)cc3c(=O)c(C(=O)O)cn(C4CC4)c3c2Cl)C1 (stereo unspecified) [clinafloxacin] (10 µM) | 0.187 | 112% (inactive) |
| C[C@H](Oc1cc(-c2cnn(C3CCNCC3)c2)cnc1N)c1c(Cl)ccc(F)c1Cl [crizotinib-(S)] (10 µM) | 0.602 | 23% (active) |
| COc1cc([C@@H]2c3cc4c(cc3[C@@H](O[C@@H]3O[C@@H]5CO[C@@H](c6cccs6)O[C@H]5[C@H](O)[C@H]3O)[C@H]3COC(=O)[C@H]23)OCO4)cc(OC)c1O [teniposide] (10 µM) | -0.0983 | 111% (inactive) |
| C[C@H](N)[C@H](O)c1ccc(O)c(O)c1 [levonordefrin] (10 µM) | 0.0723 | 94.5% (inactive) |
| N[C@@H]1c2cccnc2[C@H](OC(=O)N2CCC(n3c(=O)[nH]c4ncccc43)CC2)CC[C@H]1c1cccc(F)c1F [rimegepant] (10 µM) | 0.177 | 96.5% (inactive) |
| Cc1ccc(S(=O)(=O)NCl)cc1 [chloramine-T] (10 µM) | 0.043 | 104% (inactive) |
| COc1ccc(Cl)c(Nc2nc3ccccc3nc2NS(=O)(=O)c2cccc(NC(=O)C(C)(C)N)c2)c1 [pilaralisib] (10 µM) | 0.0424 | 103% (inactive) |
| CS(=O)(=O)CCNCc1nc(-c2ccc3ncnc(Nc4ccc(OCc5cccc(F)c5)c(Cl)c4)c3c2)cs1 (10 µM) | -0.294 | 116% (inactive) |
| CNC(=O)c1ccc(-c2cnc3ncc(Cc4ccc5ncccc5c4)n3n2)cc1F (10 µM) | 0.0374 | 98% (inactive) |
| c1ccc2c(c1)CCCc1cc(NCCN3CCOCC3)nnc1-2 (10 µM) | -0.11 | 116% (inactive) |
| COc1ccc2[nH]c3c(-c4cccc5ccccc45)nccc3c2c1 (10 µM) | -0.0282 | 111% (inactive) |
| COc1cc2c(cc1Cc1cccc(Cl)c1F)c(=O)c(C(=O)O)cn2[C@H](CO)C(C)C [elvitegravir] (10 µM) | 0.0588 | 107% (inactive) |
| COC(=O)c1cnn(-c2ccc(F)cc2F)c1/C=N/NC(=S)NC(C)(C)C (10 µM) | 0.433 | 74% (inactive) |
| CN(C)c1cccc(Oc2cnc(Nc3cccc(O)c3)nc2)c1 (10 µM) | 0.0803 | 109% (inactive) |
| CCCCc1ccc(O)cc1O [rucinol] (10 µM) | -0.0981 | 99% (inactive) |
| Cn1c(Nc2ccc(C(F)(F)F)cc2)nc2cc(Oc3ccnc(-c4ncc(C(F)(F)F)[nH]4)c3)ccc21 (10 µM) | -0.041 | 100% (inactive) |

| Structure (SMILES) | morphology score [1] | SARS-CoV-2 infection rate [2] |
| --- | --- | --- |
| COc1ccccc1N1CCN(CCCCNC(=O)c2ccc3ccccc3c2)CC1 (10 µM) | -0.00528 | 94.5% (inactive) |
| N=C(N)c1ccc(OCCCCCOc2ccc(C(=N)N)cc2)cc1 [pentamidine] (10 µM) | 0.104 | 109% (inactive) |
| CN1CC[C@@H](NC(=O)Nc2ccc(C#N)cc2)C[C@@H]1c1nc2ccccc2[nH]1 [glasdegib] (10 µM) | 0.066 | 100% (inactive) |
| Cn1c([N+](=O)[O-])cnc1COC(N)=O [ronidazole] (10 µM) | -0.00677 | 114% (inactive) |
| CN1CCC(COc2cnc(-c3cccc(Cn4nc(-c5cccc(C#N)c5)ccc4=O)c3)nc2)CC1 (10 µM) | 0.207 | 100% (inactive) |
| CC(C)n1c(/C=C/[C@@H](O)C[C@@H](O)CC(=O)O)c(-c2ccc(F)cc2)c2ccccc21 [fluvastatin] (0.833333 µM) | -0.082 | 115% (inactive) |
| CCOc1cc2ncc(C#N)c(Nc3ccc(F)c(Cl)c3)c2cc1NC(=O)/C=C/CN(C)C [pelitinib] (10 µM) | -0.188 | 110% (inactive) |
| Cc1cc(OCc2nnc(SC3CCCC3)n2-c2cccnc2)ccc1-c1ccc(S(C)(=O)=O)cc1 (0.833333 µM) | 0.0612 | 100% (inactive) |
| O=C1c2ccccc2-c2n[nH]c3cccc1c23 [pyrazolanthrone] (10 µM) | 0.0961 | 106% (inactive) |
| CC(C)Oc1ccc(Cc2ccc(NC3=NCCN3)cc2)cc1 (10 µM) | 0.0823 | 100% (inactive) |
| CN1CCN(C2CCN(C(=O)Nc3cc(Oc4ccc(NC(=O)C5(C(=O)Nc6ccc(F)cc6)CC5)c(F)c4)ccn3)CC2)CC1 [golvatinib] (0.833333 µM) | 0.0621 | 104% (inactive) |
| O=C1C(Cl)=C(NCCN2CCOCC2)C(=O)c2ncccc21 (0.833333 µM) | 0.143 | 94% (inactive) |
| Cc1cc(S(=O)(=O)O)c2c(C)ccc(C(C)C)cc1-2 [sodium-gualenate] (10 µM) | 0.0593 | 96.5% (inactive) |
| CC(=O)Oc1cccc(C(=O)O)c1OC(C)=O [dipyrocetyl] (10 µM) | 0.209 | 85% (inactive) |
| CCc1cc2c(cc1CC)CC(NC[C@H](O)c1ccc(O)c3[nH]c(=O)ccc13)C2 [indacaterol] (10 µM) | 0.0532 | 114% (inactive) |
| CCCCCCCCCCC[C@@H](C[C@@H]1OC(=O)[C@H]1CCCCCC)OC(=O)[C@H](CC(C)C)NC=O [orlistat] (10 µM) | 0.226 | 100% (inactive) |
| CC[C@@H](C)Nc1cc(C(=O)N[C@H]2C[C@H]3CC[C@@H](C2)N3c2ccc(C(=O)C3CC3)cn2)c(C)cc1C(N)=O (10 µM) | 0.188 | 98.5% (inactive) |
| CCOc1ccc(Cc2cc([C@]34OC[C@](CO)(O3)[C@@H](O)[C@H](O)[C@H]4O)ccc2Cl)cc1 [ertugliflozin] (10 µM) | -0.0565 | 107% (inactive) |
| Cc1cc(OCCCS(C)(=O)=O)cc(C)c1-c1cccc(COc2ccc3c(c2)OC[C@H]3CC(=O)O)c1 (10 µM) | 0.0278 | 108% (inactive) |
| N#CC(c1ccc(Cl)cc1)c1c(Cl)cc(-n2ncc(=O)[nH]c2=O)cc1Cl (stereo unspecified) [diclazuril] (10 µM) | 0.16 | 93% (inactive) |

| Structure (SMILES) | morphology score [1] | SARS-CoV-2 infection rate [2] |
| --- | --- | --- |
| C[C@@H](O[C@H]1OCCN(Cc2n[nH]c(=O)[nH]2)[C@H]1c1ccc(F)cc1)c1cc(C(F)(F)F)cc(C(F)(F)F)c1 [aprepitant] (10 µM) | 0.0718 | 108% (inactive) |
| CCCCS(=O)(=O)N[C@@H](Cc1ccc(OCCCCC2CCNCC2)cc1)C(=O)O [tirofiban] (10 µM) | 0.0487 | 110% (inactive) |
| CC(C)(CCCCCC(O)CCCCCC(C)(C)C(=O)O)C(=O)O [bempedoic-acid] (10 µM) | 0.0218 | 110% (inactive) |
| O=C(Oc1cc(S(=O)(=O)c2ccccc2)ccc1[N+](=O)[O-])c1ccc(Cl)cc1 (10 µM) | 0.245 | 104% (inactive) |
| O=C(CCCN1CC=C(n2c(=O)[nH]c3ccccc32)CC1)c1ccc(F)cc1 [droperidol] (10 µM) | 0.0599 | 112% (inactive) |
| CCCN1CCC[C@@H]2Cc3nc(N)ncc3C[C@H]21 [quinelorane] (10 µM) | 0.13 | 106% (inactive) |
| CCNC(=O)[C@@H]1CCCN1C(=O)[C@H](CCCNC(=N)N)NC(=O)[C@H](CC(C)C)NC(=O)[C@@H](CC(C)C)NC(=O)[C@H](Cc1ccc(O)cc1)NC(=O)[C@H](CO)NC(=O)[C@H](Cc1c[nH]c2ccccc12)NC(=O)[C@H](Cc1c[nH]cn1)NC(=O)[C@@H]1CCC(=O)N1 [leuprolide] (10 µM) | -0.258 | 118% (inactive) |
| CNC(=O)CN(CCN(CCN(CC(=O)[O-])CC(=O)NC)CC(=O)[O-])CC(=O)[O-].[Gd+3] [gadodiamide] (10 µM) | -0.0219 | 103% (inactive) |
| CC(C)c1ccc(CC(=O)N2CCC[C@@H](c3cccc(OC(C)(C)C(=O)O)c3)C2)cc1 (10 µM) | 0.109 | 96% (inactive) |
| COC(=O)[C@H](Cc1cccc(C(=N)N)c1)[C@@H](C)NC(=O)c1ccc(-c2cc[n+]([O-])cc2)cc1 [otamixaban] (10 µM) | -0.0764 | 100% (inactive) |
| Nc1cccc2c(=O)[nH][nH]c(=O)c12 [monosodium-alpha-luminol] (10 µM) | 0.000532 | 104% (inactive) |
| CC(C)C[C@@H](NC(=O)[C@H](Cc1ccccc1)NC(=O)CNC(=O)[C@@H](C)NC(=O)[C@@H](N)Cc1ccc(O)cc1)C(=O)O (10 µM) | 0.159 | 97% (inactive) |
| O=C(O)COc1ccc(/C=C2\SC(=O)NC2=O)cc1 (10 µM) | 0.0392 | 97% (inactive) |
| CC(C)(C)NC(=O)N[C@H](C(=O)N1C[C@H]2[C@@H]([C@H]1C(=O)NC(CC1CCC1)C(=O)C(N)=O)C2(C)C)C(C)(C)C (stereo partly specified) [boceprevir] (10 µM) | 0.133 | 113% (inactive) |
| O=c1[nH]c2ccccc2n1C1CCN(CCCC(c2ccc(F)cc2)c2ccc(F)cc2)CC1 [pimozide] (10 µM) | 0.48 | 66.5% (inactive) |
| O=c1[nH]nc2c3c(cccc13)N=C(CN1Cc3ccccc3C1)N2 (10 µM) | 0.219 | 91% (inactive) |
| O=C(Oc1ccccc1)c1ccccc1O [phenyl-salicylate] (10 µM) | -0.0306 | 103% (inactive) |
| O=C(COc1ccc(Cl)cc1)N[C@H]1CC[C@H](NC(=O)COc2ccc(Cl)cc2)CC1 (10 µM) | -0.175 | 106% (inactive) |
